# TROY NFkB inh – blocks TROY-dependent signaling in reporter cells; Q293 LMP1-TROYcd NF-kB luciferase reporter, 4 h; inhibition, % at 10 µM; 360,000 tested, 0.98% active;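 active means compounds whose plate-normalised and pattern-corrected inhibition of the luciferase reporter signal at the single screening dose is 50% or more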
# EBV LMP1 NFkB – Epstein-Barr LMP1 NF-kappaB reporter inhibition; LMP1-induced NF-kappaB luciferase reporter cells, luminescence; inhibition, % at 12.5 µM; 350,000 tested, 0.69% active; in the data active means inhibition above about 41%; inconclusive means no clear call, values can overlap the other calls;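 further: 0% = neutral control wells and 100% = reference inhibitor control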
# TWEAK-Fn14 inh – blocks TWEAK-Fn14 interaction in a reporter cell assay | TWEAK-stimulated Fn14 reporter cells, luciferase luminescence, 8 h | inhibition, % at 10 µM | 360,000 tested, 2% active | AID 1159606; in the data active means inhibition above about 50%
# LGR2 inh – blocks bursicon-induced cAMP signaling via Drosophila LGR2. HEK293 LGR2, CRE-luciferase, bursicon-stimulated, 4 h. inhibition, % at 9.99 µM. 380,000 tested, 0.35% active;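 active means drop in luminescence signal, shown as inhibition above about 50% in the replicate tests, limit read from the data, passing the limit was not always enough; inconclusive means probably only some replicates passing the limit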;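 further: agonist challenge used bursicon conditioned medium at about half maximal strength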
# EWS-Fli block – blocks EWS/Fli oncoprotein-driven transcription; A673 NR0B1-luciferase reporter, viability-normalised; inhibition, % at 12.6 µM; 350,000 tested, 0.67% active;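 active means mean inhibition of at least 50% after viability correction, with every replicate also passing that limit; inconclusive means mean reaches 50% but only one of two replicates passes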;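 further: firefly luciferase signal divided by Alamar Blue viability fluorescence both relative to DMSO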
# An asterisk follows results filed as active; ? = inconclusive; · = no result given. Rows were chosen to be rich in hits. Some 2.5% of all compounds tested hit in one or more screens of this group.
SMILES,TROY NFkB inh,EBV LMP1 NFkB,TWEAK-Fn14 inh,LGR2 inh,EWS-Fli block
Cc1ccc(C(=O)/C=C2\NCCNC2=O)cc1,-28,10,15,·,·
COc1ccc(Cl)cc1NC(=O)CN(C)CC(=O)N1CC(=O)Nc2ccccc21,-2,-4,8,1,17
CC(C)c1nc(Cl)c(C#N)c2c1CCCC2,1,6,52*,-9,-14
COc1cc(C=CC(=O)c2ccccc2)cc(OC)c1OC,-3,·,79*,24,-4
CSc1ccccc1NC(=O)C(C)N(C)CC(=O)N1CCN(Cc2ccccc2)CC1 (configuration not stated),-3,72*,-13,-8,3
CO[C@@H]1CN(C)C(=O)c2ccc(NC(=O)C3CC3)cc2OC[C@@H](C)N(Cc2cncnc2)C[C@@H]1C,·,·,·,15,-4
CCCC(=O)NC(=S)Nc1c(C)cc(Br)cc1C,45,2,34,-32,·
CCc1ccccc1NC(=O)N1CCCc2ccccc21,78*,3,53*,-10,-8
O=C(O)c1ccc(N/N=C/c2cccc3cccnc23)cc1,-32,-18,61*,-42,-68
Nc1ccc(-c2ncc(-c3ccccc3)o2)cc1,34,28,68*,-16,65*
CCc1sc(C(=O)Nc2ccc(OC)c(S(=O)(=O)N3CCOCC3)c2)cc1C,-4,13,1,1,2
Cc1cccc(C(=O)O/N=C(\N)Cc2ccc([N+](=O)[O-])cc2)c1,-21,-5,-20,11,·
CO[C@H]1CN(C)C(=O)c2cc(NC(=O)c3cnccn3)ccc2OC[C@H](C)N(CCc2ccccc2)C[C@H]1C,·,·,·,-4,3
C[C@@H]1CCCCO[C@@H](CN(C)Cc2ccc3c(c2)OCO3)[C@@H](C)CN([C@@H](C)CO)C(=O)c2cc(NC(=O)CCC(F)(F)F)ccc2O1,·,·,·,14,-10
CCCNC(=O)N1CC2(CCN(C(=O)C3CCOCC3)CC2)c2c([nH]c3cc(OC)ccc23)[C@@H]1CO,·,·,·,-11,5
COCC#Cc1cnc2c(c1)C(=O)N([C@@H](C)CO)C[C@H](C)[C@@H](CN(C)C(=O)c1ccc3c(c1)OCO3)O2,·,·,·,-5,-3
COc1cc(/C=N/NC(=O)c2cc(-c3ccccc3)nc3ccccc23)ccc1O,16,14,-48,0,-8
CCc1ccc2[nH]c(=O)c(CN(Cc3ccccc3)C(=O)Nc3ccccc3OC)cc2c1,55*,-13,26,8,·
C/C(=C/CCC(C)[C@H]1CC[C@@]2(C)C3=C(CC[C@]12C)[C@@]1(C)CCC(=O)C(C)(C)[C@@H]1CC3)C(=O)O (some centres not stated),53*,-6,10,·,2
O=C(COc1c(Br)cc(Br)c2cccnc12)N1CCCCC1,-21,-2,-7,-50,-30
O=c1cc(CN2CCN(c3ccccc3)CC2)nc2scc(-c3ccccc3)n12,58*,-4,42,15,5
Cc1ccc(C(=O)c2coc3ccc(O)cc23)cc1,-15,10,56*,-8,5
COc1ccc(C(=O)NC(=C(Cl)Cl)S(=O)(=O)c2ccc(C)cc2)cc1,-6,-27,45,-11,10
C[C@H]1CN([C@@H](C)CO)C(=O)c2cc(C3=CCCC3)cnc2O[C@H]1CN(C)S(=O)(=O)c1cn(C)cn1,·,·,·,8,-21
NNc1nc2c(F)cccc2s1,68*,-24,62*,-16,-50
SMILES,TROY NFkB inh,EBV LMP1 NFkB,TWEAK-Fn14 inh,LGR2 inh,EWS-Fli block
CC1CC(C)C[N+](=C2C=C(N3CCCC3)CC(C)(C)C2)C1 (configuration not stated),19,42*,50,2,48
CCC/C(=C1/c2ccccc2C(=O)N1c1ccccc1)c1ccc(O[C@@H]2CCCCO2)cc1,13,13,-3,-7,3
O=C1CNC[C@@H]2[C@H](c3ccc(C4=CCCCC4)cc3)[C@@H](CO)N12,·,·,·,-1,3
Cc1cc(C(=O)OCC(=O)NC2CCCC(C)C2C)c(C)o1 (configuration not stated),14,4,7,-20,8
COc1ccccc1CN(C)C(=O)c1cc(-c2cccs2)nc2ccccc12,30,3,74*,6,22
O=C(CCCOc1ccc(Cl)cc1Cl)N1CCN(c2ccccn2)CC1,36,4,-12,31,·
COc1ccccc1Nc1ccc2nonc2c1[N+](=O)[O-],-25,8,89*,1,-2
NC(=O)c1sc2nc3c(c(-c4cccnc4)c2c1N)CCC3,-16,-11,-6,·,·
CCCC(=O)N1CCN(c2ccc(NC(=O)c3ccc([N+](=O)[O-])o3)cc2Cl)CC1,22,-29,37,23,71*
CCNc1ccc(Br)cc(C(=O)/C=C/c2c(Cl)cccc2Cl)c1=O,8,61*,-3,·,·
Nc1c(S(=O)(=O)c2ccccc2)c2nc3ccccc3nc2n1CCN1CCOCC1,0,-7,10,-4,7
O=C(C1CCCCC1)N1CC2(C1)[C@@H](c1ccccc1)[C@@H](CO)N2Cc1ccccc1F,·,·,·,7,4
Cc1ccc(NS(=O)(=O)c2cccc(C(=O)N/N=C/c3c(C)nn(-c4ccccc4)c3N3CCCC3)c2)c(C)c1,14,2,57*,14,·
CCOc1ccc(/C=C2\SC(=O)N(CCNC(=O)C3COc4ccccc4O3)C2=O)cc1OC (configuration not stated),51*,4,40,18,·
C[C@@H]1CCCCO[C@H](CN(C)C(=O)NC2CCCCC2)[C@H](C)CN([C@@H](C)CO)C(=O)c2cc(NC(=O)CCCN(C)C)ccc2O1,·,·,·,-8,-1
Cc1cc(N=O)c(C)cc1O,7,·,34,-4,2
O=C(O)c1cccc2cccc(-c3c4ccc(=O)c(O)c-4oc4c(O)c(O)ccc34)c12,-3,-2,82*,4,6
Cc1nc(-c2cccc(NC(=O)c3ccc(Br)o3)c2)cs1,-45,-9,-8,15,-21
Oc1cccc(/C=N/NC(=S)NCCN2CCOCC2)c1O,12,48*,-26,-1,10
OCCN(CCO)c1cc2c3ccccc3ccc2c2ccccc12,51*,0,99*,85*,-13
COc1ccc(C#Cc2ccc([C@@H]3[C@@H](CO)N4CCCCN(Cc5ccncc5)C[C@@H]34)cc2)cc1,·,·,·,-18,-10
Cc1ccc(NC(=O)CSc2nn(-c3ccccc3)c(=S)s2)cc1S(=O)(=O)N(C)C,49,17,79*,23,·
COc1ccc(NC(=O)N(C)C[C@H]2Oc3ccc(NS(=O)(=O)c4ccccc4)cc3CC(=O)N([C@@H](C)CO)C[C@H]2C)cc1,·,·,·,-3,-3

# Bioassay records: PubChem BioAssay, several laboratories
